# aSyn UTR act: Activators working through SNCA 5'UTR binding (MLPCN); actives 7.1% (n = 300,000); activity score, % (tested at 7.5 µM), hits read low; AID 1814; alpha-synuclein 5'UTR reporter, activators screen; in the data active = activity score below about -60%
# Active calls of the source: *. Only a sample is shown.
SMILES,aSyn UTR act
O=C(c1cc2cc(Br)ccc2o1)N1CCCC1,-64*
Cc1cc(Nc2ccccc2)n2nc(C)c(-c3ccccc3)c2n1,-64*
Cc1ccc2cc(NC(=O)c3ccc(C(C)(C)C)cc3)ccc2n1,-63*
CCN(CC)c1ccc(NC(=O)CCCCC(=O)Nc2ccc(N(CC)CC)cc2)cc1,63
CSc1nc(-c2ccc(Cl)cc2)nn1S(=O)(=O)c1ccccc1,-74*
C/C(=C\C(=O)c1cccnc1)Nc1ccc(O)cc1,-77*
O=C(/C=C/c1ccc2c(c1)OCO2)N1CCCCC1,-132*
Cc1cccc(NC(=O)c2ccc([N+](=O)[O-])s2)n1,-88*
S=C(NN=C1C2CC3CC(C2)CC1C3)Nc1ccccc1,-70*
CN1CCN(c2ccc(NC(=O)c3ccccc3Br)cc2)CC1,-120*
O=C(Nc1ccc2c(c1)OCO2)N1CCOCC1,-84*
O=C(Nc1ccccc1F)c1ccc2snnc2c1,-77*
COc1ccc(-c2c(C)nc3c(-c4ccc(F)cc4)cnn3c2N)cc1,-143*
CCCNC(=O)c1c(O)c2c([nH]c1=O)CCCC2,-77*
Cc1ccccc1OCC(=O)O/N=C(\N)Cc1cccs1,-63*
COc1cc2c(cc1OC)CN(c1ccc(F)cc1[N+](=O)[O-])CC2,-79*
O=C(N/N=C/c1ccc(OC(=O)c2ccccc2Br)cc1)c1ccccn1,-90*
CS(=O)(=O)Nc1cccc(C2=NN(S(C)(=O)=O)C(c3ccc4c(c3)OCO4)C2)c1 (stereo not drawn),-86*
Cn1ncc(Cl)c(Oc2ccc(Cl)cc2)c1=O,-73*
O=C1c2cccc3c(N4CCCCC4)ccc(c23)C(=O)N1c1ccc(O)cc1,-72*
COc1ccc(-c2ccc(SCC(=O)Nc3nnc(C)s3)nn2)cc1,-87*
O=C(NN=C1CCCCCC1)c1c[nH]c2ccccc12,-77*
C/C(=N\NC(=O)c1cc(C2CC2)nc2ccccc12)c1ccc(O)cc1O,74
COc1ccc(/C(N)=N/OC(=O)c2cccs2)cc1OC,-186*
Cc1ccc(CSc2nc3ccccc3cc2C=O)cc1,93
SMILES,aSyn UTR act
COc1ccc(NC(=O)c2ccc3ncsc3c2)cc1,-168*
Cn1c(-c2ccc3nc(N)sc3c2)nc2cc(N)ccc21,-72*
Brc1ccc2nc(N3CCN(c4ccccc4)CC3)sc2c1,-143*
Fc1ccc(NC(=S)N/N=C/c2ccc(F)c(F)c2)cc1,-65*
Cc1ccc(-c2nc3ncccn3c2Nc2ccc3c(c2)OCCO3)cc1,-64*
COc1cc(/C=N/NC(=O)c2ccoc2C)cc(OC)c1OC,-81*
O=C(Nc1ccc2oc(-c3ccncc3)nc2c1)c1ccc([N+](=O)[O-])o1,-118*
FC(F)(F)c1cnc(-c2cnc(-c3cccnc3)nc2)c(Cl)c1,-124*
O=C(NC(=S)Nc1ccc(CN2CCOCC2)cc1)c1ccco1,-117*
Cc1ccn2c(NCc3ccccc3)c(-c3cccs3)nc2c1,-100*
CCCCN1CN=C(Nc2nc3ccccc3o2)NC1,-136*
O=C(c1cc(-c2ccc(Cl)c(Cl)c2)on1)N1CCCCC1,-193*
O=C(CN1C(=O)NC2(CCCCCC2)C1=O)c1ccc2c(c1)OCCO2,-154*
COCCNC(=O)C(c1cccnc1)N(Cc1ccccc1)C(=O)Cn1nnc2ccccc21 (stereo not drawn),-65*
Cc1ccc(NC(=O)C(C)SCc2ccccc2)cc1 (stereo not drawn),-87*
CCCCN(C(=O)NC(=O)Nc1nc2ccc(OC)cc2s1)S(C)(=O)=O,-83*
Cc1cc2oc(=O)c(CC(=O)NCCCN(C)C)c(C)c2c2occ(C(C)(C)C)c12,61
O=C1CC(c2cc(Br)ccc2F)c2cc3c(cc2N1)CCC3 (stereo not drawn),65
COc1ccc(C)cc1NC(=O)CSc1nnc(-c2ccc(C)cc2)o1,-109*
CCOc1cccc(C(=O)NC2CCCCC2)c1,-67*
Clc1ccc2nc(N3CCN(c4ccccc4)CC3)sc2c1,-109*
Cn1cc([N+](=O)[O-])c(C(=O)Nc2nc(-c3ccc(Cl)cc3)cs2)n1,63
Cc1nnc(NC(=O)c2cccc(Br)c2)s1,-96*
COc1ccc(Cl)cc1NC(=O)c1cc(-c2ccccc2O)n[nH]1,-118*
O=C(/C=C/c1ccc(-c2ccc(F)cc2)o1)N1CCCC1,-127*
SMILES,aSyn UTR act
CCc1ccc(C(=O)N/N=C/c2ccc(Cl)cc2Cl)nc1,-75*
O=C(NCCc1ccccc1)C1CCN(C(=O)Nc2ccccc2)CC1,-66*
Cc1ccc(C2=NN(C(=S)Nc3ccccc3)C(c3ccco3)C2)cc1 (stereo not drawn),-178*
CC1CC1C(=O)Nc1ccc(-c2ccccc2)cc1 (stereo not drawn),-152*
COc1ccccc1CCc1nnc(CCC(=O)N(C)Cc2cccc3cnccc23)o1,-131*
Cc1csc(N/N=C/c2c(F)cccc2Cl)n1,-74*
C/C(=N\Nc1cccc(Cl)c1)c1ccncc1,-117*
O=C(CCc1ccc(S(=O)(=O)N2CCOCC2)cc1)OCc1nc2ccccc2s1,-85*
COc1cccc(-c2nnc(SCC(=O)Nc3cc(C)on3)o2)c1,-66*
CCn1c(C)cc(/C=C2/SC(=O)N(C(C)C(=O)OC)C2=O)c1C (stereo not drawn),-156*
C/C(=N\OCc1cccc(C(=O)O)c1)c1ccc(Cl)cc1,104
O=C(c1ccc(Br)s1)N1CCc2ccccc2C1,-65*
CCOc1ccc(CN(C(=O)c2cc3ccccc3oc2=O)C2CCS(=O)(=O)C2)cc1 (stereo not drawn),-78*
COC(=O)c1nn(-c2ccc(-c3ccccc3)cc2)cc1O,67
O=C(c1cc(-c2ccc(Br)cc2)on1)N1CCCCCC1,-145*
O=C(COC(=O)c1ccc2c(c1Cl)C(=O)c1ccccc1C2=O)NC1CC1,-66*
CC(C)c1nnc(NC(=O)c2sc3ccccc3c2Cl)s1,-110*
COc1ccc2cc(-c3[nH]ncc3CN3CCCCO3)ccc2c1,-106*
Cc1occc1C(=O)Nc1ccc2ccccc2c1,-128*
Cc1ccc(NC(=O)Nc2cnc3ccccc3c2)cc1,-144*
Cc1ccc(-c2cc(NC(=O)c3ccccc3)on2)cc1,-190*
N#CCC(=O)Nc1ccc(C(=O)OCC(=O)c2ccc3c(c2)OCCO3)cc1,-112*
Cc1[nH]c2ccccc2c1C(=O)COc1ccccc1,-113*
O=C(CCN1CCC(c2cccs2)=N1)c1cccs1,-94*
O=C(NCc1cccnc1)c1ccc([N+](=O)[O-])o1,-117*
SMILES,aSyn UTR act
CCOC(=O)Nc1ccc2nc3n(c(=O)c2c1)CCCCC3,-79*
C/C(=N/NS(=O)(=O)c1ccc(F)cc1)c1ccc(NC(=O)c2ccc(C)o2)cc1,-72*
NC(=O)Cn1nnc(-c2ccc(NC(=O)c3ccc(F)cc3)cc2)n1,-73*
COc1ccc(-c2noc(C3CCCN(C(=O)c4ccccc4)C3)n2)cc1 (stereo not drawn),-76*
Cc1ccc(-n2ncc3c(N4CCCC(C)C4)ncnc32)c(C)c1 (stereo not drawn),-125*
COC(=O)c1sc(Nc2ccccc2)nc1C,-157*
CC1Cc2ccccc2N1C(=O)c1ccc(Br)o1 (stereo not drawn),-129*
COc1cc(OC)c(C(=O)Nc2ccc3ccccc3c2)cc1OC,-232*
Cc1ccccc1OCc1nc(-c2ccc(NC(=O)c3ccc4c(c3)OCO4)cc2)no1,-109*
O=C(NCc1ccccn1)c1ccc(-c2ccccc2)cc1,-107*
O=C(N/N=C1\CCc2ccccc21)c1ccccc1Cl,-129*
